Bioassay records deposited in PubChem by National Center for Advancing Translational Sciences (NCATS).
PK Bst = Pyruvate Kinase; Potency, µM; purified pyruvate kinase, luminescence ATP production; ribose 5-phosphate activator present at AC10; actives 1.2% (n = 51,000); in the data active = potency below about 11 µM; inconclusive = mostly about 12 µM to 25 µM;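 the screen sought inhibitors and activators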;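 note: scaled between full activation by ribose 5 phosphate and full inhibition by luteolin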
TSHR agonist = qHTS Assay for Agonists of the Thyroid Stimulating Hormone Receptor; Thyrotropin receptor (Homo sapiens), P16473; HEK293-CNG-TSHR cells (CNG channel as cAMP sensor), membrane potential dye, cAMP; Potency, µM (series often up to 57.1 µM), inactives show at the highest dose activation, usual class: activators; actives 0.48% (n = 73,000); AID 926, 2007; active = well fitted activation curve with a large enough effect in the main read-out, with a control signal flat, not every such curve was filed as active; inconclusive = small, poorly fitted or top-dose-only effect, or a change in a side signal; inactive = no such curve, though single readings can be large or run the other way; % of control where 0% means no effect;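 note: the control signal comes from parental cells without the receptor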
Target sequence (P16473 whole entry, looked up): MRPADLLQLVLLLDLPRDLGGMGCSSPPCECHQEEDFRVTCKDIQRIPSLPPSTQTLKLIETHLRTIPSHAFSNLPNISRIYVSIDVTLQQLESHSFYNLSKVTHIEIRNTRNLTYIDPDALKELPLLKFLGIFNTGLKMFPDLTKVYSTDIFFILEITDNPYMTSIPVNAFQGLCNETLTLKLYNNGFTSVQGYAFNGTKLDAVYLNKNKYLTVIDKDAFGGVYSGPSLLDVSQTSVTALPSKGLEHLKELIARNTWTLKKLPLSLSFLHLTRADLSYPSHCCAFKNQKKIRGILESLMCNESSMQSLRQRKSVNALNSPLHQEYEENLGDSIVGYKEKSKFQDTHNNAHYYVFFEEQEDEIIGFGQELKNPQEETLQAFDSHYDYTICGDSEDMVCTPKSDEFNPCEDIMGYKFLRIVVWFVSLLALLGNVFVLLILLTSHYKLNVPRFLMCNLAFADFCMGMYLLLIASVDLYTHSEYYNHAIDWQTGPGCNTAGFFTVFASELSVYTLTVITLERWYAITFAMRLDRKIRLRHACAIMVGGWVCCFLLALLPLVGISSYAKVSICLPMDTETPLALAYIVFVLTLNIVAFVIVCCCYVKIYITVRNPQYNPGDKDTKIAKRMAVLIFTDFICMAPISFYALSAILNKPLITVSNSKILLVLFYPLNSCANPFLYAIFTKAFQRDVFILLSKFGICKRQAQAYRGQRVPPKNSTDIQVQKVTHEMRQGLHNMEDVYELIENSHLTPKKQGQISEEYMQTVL
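HEK 293 cells stably expressing TSHR and a modified CNG channel, with CNG-only parental cells as counterscreen, were preloaded 60 min at room temperature with membrane potential dye containing 100 uM RO 20-1724. Compound exposure was 30 min, and depolarization was read as fluorescence at 590 nm.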
GBA mod = Glucocerebrosidase | purified enzyme, resorufin glucoside fluorescence (screen aimed at inhibitors), 20 min | Potency, µM | actives 1.1% (n = 48,000) | AID 360, 2006; in the data active = potency below about 15 µM; inconclusive = mostly about 16 µM to 33 µM;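 note: the screen sought inhibitors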
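Compounds titrated against 0.2 nM normal enzyme, 30 uM resorufin beta-D-glucopyranoside substrate, citrate/phosphate buffer with taurocholate and tween-20, pH 5.9. Reaction ran 20 min at room temperature; fluorescence (Ex 548/Em 600) gave AC50.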
FLuc inh = qHTS Assay for Inhibitors of Firefly Luciferase. Luciferin 4-monooxygenase (Photinus pyralis), P08659. Potency, µM (titrated, usually from 57.1 µM), for the others: top-dose activity change, negative = inhibition, actives largely listed as inhibitors. AID 411, 2009. purified firefly luciferase, luminescence, 8 min. actives 2.2% (n = 72,000); note: % is set by controls: 0 for no effect and ±100 for the full control effect; nearly all actives have a fitted effect of over 40% in size
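Inhibition of light generation by firefly luciferase from ATP and luciferin was profiled with concentration-response curves per sample, ATP held at 10 uM within the enzyme's linear range. Plates were read by luminescence after an 8-minute ambient incubation.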
ERK AVP inh = qHTS Assay for Inhibitors of the ERK Signaling Pathway using a Homogeneous Screening Assay. HEK293-V1b, vasopressin-stimulated pERK AlphaScreen. Potency, µM (series often up to 57.5 µM), inactives show at the highest dose activity, negative = inhibition, actives largely listed as inhibitors. actives 0.99% (n = 72,000). AID 995, 2007; note: % is set by controls: 0 for no effect and ±100 for the full control effect; nearly all actives have a fitted effect of over 55% in size
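qHTS, compounds titrated on V1b-expressing HEK293 cells. Preincubation 30 min at 37C, vasopressin 25 nM for 5 min, lysis 10 min, bead incubation 5 hr at room temperature.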
HEK293 cAMP cs = qHTS Assay for Agonists of the Thyroid Stimulating Hormone Receptor: Activators of Intracellular cAMP Concentrations in Parental HEK 293. parental HEK293 CNG cAMP sensor, membrane potential fluorescence. Potency, µM (top dose mostly 57.1 µM), for the others: at the highest dose activation, actives largely listed as activators. actives 2.5% (n = 73,000); note: % of control where 0% means no effect; nearly all actives have a fitted effect of over 55% in size
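Parental HEK 293 cells stably expressing a modified CNG channel (no TSHR) report cAMP rise as membrane depolarization. Membrane potential dye with 100 uM RO 20-1724 was loaded for 60 min at room temperature, then compound added for 30 min; fluorescence read at 590 nm.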
Active calls of the source: *; i = inactive; u = inconclusive; x = not tested or not shown; ! = not confirmed by another sample; [ ] = remark or other dose. An excerpt weighted towards active compounds, which were near 6.1% of everything screened. Unless noted, calls come from the whole dose curve; as a rule, active = well fitted curve in the direction sought with a large enough effect; inconclusive = small, poorly fitted or top-dose-only effect, or another doubt; inactive = no such curve, though single readings can be large; an effect the other way counts as inactive or inconclusive. Potency is the fitted concentration of half-maximal effect.

SMILES	PK Bst	TSHR agonist	GBA mod	FLuc inh	ERK AVP inh	HEK293 cAMP cs
Cc1ccc(-c2nnn(CC(=O)NCC3COCCO3)n2)o1 (stereo not given)	>57	-6%	>77	3%	0%	3%
Cc1cnc(CNc2ccnc(-c3ccc(C(=O)N(C)C)cc3)n2)cn1	x	2%	x	1%[2.29 µM]	-2%	2%
O=C(Nc1ccc(-c2nc3ccccc3[nH]2)cc1)C1CCCO1 (stereo not given)	3.2*	1%	i	2.5µM*	u	0%
O=C(NCc1ccccc1)c1ccc(-c2ccccc2F)o1	>57	32%	>77	-4%	16µM*	14%
OCc1cc([C@@H](O)CNCCCCCCOCCCCc2ccccc2)ccc1O	x	u	x	16µM*!	u	u
O=C(c1ccc(-n2c(=O)c(=O)[nH]c3ccccc32)cc1)N1CCCN(Cc2ccccc2)CC1	x	-1%	x	x	x	-1%
O=C(CSc1nc(-c2ccco2)cc(C(F)(F)F)n1)NC1CCCC1	x	u	x	2%	-11%	u
CC(C)Sc1nc2c(c(=O)n(C)c(=O)n2C)n1Cc1ccc(Cl)cc1	>57	u	>77	4%	u	7.9µM*
CCOC(=O)c1c(OCC)[nH]c2c1cc(O)c1ccccc12	x	-17%	x	-4%	25µM*	-22%
CCOC(=O)CC(=O)CSc1nc2c(cc1C#N)CCCCC2	u	x	x	10µM*	x	x
N#Cc1c2c(c(N3CCN(c4ccccn4)CC3)n3c1nc1ccccc13)CCC2	x	0%	x	0%	u	2%
Cc1cc(-c2cc(C)c(O)c(C(C)(C)C)c2)cc(C(C)(C)C)c1O	x	13%[11.4 µM]	x	-2%[11.4 µM]	-8%[11.5 µM]	1%[11.4 µM]
c1ccc(-c2noc(-c3ccc4c(c3)OCO4)n2)nc1	0.86*	10%	>77	0.79µM*	-15%	10%
CC1CCCC(NC(=O)COC(=O)Cc2cn3ccsc3n2)C1C (stereo not given)	>57	u	x	-1%	-3%	32µM*
COc1ccc(OC)c(NC(=O)CN2C(=O)c3ccccc3S2(=O)=O)c1	x	-6%[11.4 µM]	x	2%	-10%	6%[11.4 µM]
COC(=O)C1=C(C)N(Cc2ccccc2)[C@]23O[C@](C(=O)OC)(C(=O)N2C1c1ccccc1)C1C(=O)N(C)C(=O)C13 (stereo not given in full)	x	1%[11.4 µM]	x	x	-7%[11.5 µM]	2%[11.4 µM]
CCNc1ncc2nc(-c3cccs3)c(=O)n(CCC#N)c2n1	x	-3%	x	0%[11.4 µM]	5µM*	15%
Cc1cccc2cc3c(N)c(C(=O)N4CCOCC4)sc3nc12	u	-12%	>77	16µM*	-15%	2%
CCOc1ccc2nc(N3CCCC(C(=O)NCCCN4CCOCC4)C3)sc2c1 (stereo not given)	x	u	x	25µM*	27%	u
CN(C)Cc1ccc(C(C)(C)C)cc1-c1cc(C(C)(C)C)ccc1CN(C)C	x	0%[11.4 µM]	x	1%[11.4 µM]	3%[11.5 µM]	1%[11.4 µM]
O=c1cc(-c2ccccc2)oc2c1ccc1ccccc12	x	u	x	-1%[11.4 µM]	32µM*	32µM*
OCC1OC(C#Cc2ccccc2)C=CC1O (stereo not given)	x	-2%[11.4 µM]	x	x	36%[11.5 µM]	-4%[11.4 µM]
CCC(=O)Nc1cccc(NC(=O)c2ccc3c(c2)OCCO3)c1	x	u	>77	16µM*	-5%	u
Cc1ccc(NC(=O)N2CCC(C(=O)NCc3ccccc3)CC2)cc1	>57	-2%	>77	0%	27%	3%
CCCSc1oc(-c2ccco2)nc1S(=O)(=O)c1ccccc1	>57	u	>77	3%	0%	25µM*
SMILES	PK Bst	TSHR agonist	GBA mod	FLuc inh	ERK AVP inh	HEK293 cAMP cs
O=c1ccnc(SCc2ccc(Cl)cc2)[nH]1	x	0%[11.4 µM]	x	2%[11.4 µM]	5%[11.5 µM]	5%[11.4 µM]
Cc1cc2n(n1)C(c1sccc1C)Nc1ccccc1-2 (stereo not given)	>11	18%	>77	-29%	-1%	9%
CC1CC1C(=O)OCc1cc(=O)n2cc(Br)ccc2n1 (stereo not given)	i	-2%	>77	-27%	27%	2%
Cc1cccc(CNc2ncncc2-c2ccc3c(c2)OCO3)c1	x	u	x	-1%[2.29 µM]	u	u
Cc1ccc2c(c1)cc(CN(Cc1ccc3c(c1)OCO3)C(=O)c1cnccn1)c1nnnn12	>57	20%	>77	1%	0%	18%
O=C(Oc1ccc(OC(=O)N2CCOCC2)cc1)c1ccccc1	>57	-6%	8*	-3%	2%	0%
Cc1cccc(-c2nnc(SCc3nc4ccccc4[nH]3)n2Cc2ccco2)c1	>57	u	>77	4%	-25%	13µM*
CCOC(=O)C1CCCN(Cc2ccc(OC)cc2OC)C1 (stereo not given)	x	u	x	0%	47%	32µM*
CCOC(=O)c1c(NC(=O)CSc2nc3cccnc3n2C)sc(C(C)=O)c1C	>57	u	>77	0%	-28%	u
CCOc1ccc(NC(=O)CSc2nc3c(c(=O)n2C)SC(C)C3)cc1 (stereo not given)	x	19%	x	0%	x	21%
COc1cccc(-c2nc(CS(=O)(=O)CC(=O)Nc3cccc(C)c3C)c(C)o2)c1	x	u	x	3%	-6%	25µM*
NS(=O)(=O)c1ccc(N=Nc2nc3[nH]c(=O)[nH]c(=O)c3[nH]2)cc1	x	2%[11.4 µM]	x	1%[11.4 µM]	38%[11.5 µM]	1%[11.4 µM]
Cn1cccc1C(=O)N1CCC2(CC1)CN(Cc1cc(C(F)(F)F)cc(C(F)(F)F)c1)C2	x	u	x	2%[11.4 µM]	-20%	16µM*
COc1ccccc1-c1nc(C#N)c(N2CCN(Cc3ccccc3)CC2)o1	>57	u	12*	-4%	u	u
CCOC(=O)C1=C(C)Nc2nc(SC)nn2C1c1ccc(C(=O)OC)cc1 (stereo not given)	>57	16µM*	>77	3%	14%	12%
c1ccc(-c2ccccc2-c2nc(-c3cccnc3)no2)cc1	>57	u	>77	2%	2%	u
CCCCNc1nc(C)nc2c1nc(-c1ccccc1)n2C1CCN(Cc2ccccc2)C1 (stereo not given)	x	u	x	x	-15%	u
OCc1nc2ccccc2n1CCCOc1ccc(Br)cc1	u	19%	i	13µM*	u	28%
COC(=O)[C@H](Cc1ccccc1)NC(=O)[C@H]1C[C@@H]1[C@H](NC(=O)OCc1ccccc1)c1ccccc1	x	u	x	x	-14%	16µM*
O=S(=O)(Nc1ccc2c(c1)OCO2)c1cccs1	>57	-7%	x	-2%	-18%	7%
COc1ccc(C2(C)NC(=O)N(Cc3cc(Cl)cc4c3OCOC4)C2=O)cc1OC (stereo not given)	>57	u	>77	3%	-24%	16µM*
